# Mtb betalactam: beta-lactam sensitization of Mtb H37Rv, H37Rv; M. tuberculosis H37Rv growth with meropenem, percent inhibition; inhibition, % at 25 µM; 0.27% of 330,000 active; AID 434955, 2010; call rule not given here;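 note: growth measured after seven days incubation then overnight dye step; 0% = bacteria only wells and 100% = bacteria with antibiotic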
# Mtb UGM inh: M. tuberculosis UGM enzyme inhibitors, primary screen, biochemical, fluorescence polarization, single point; inhibition, % at 10 µM; 0.06% of 320,000 active; purified UGM, fluorescence polarization probe displacement; UDP-galactopyranose mutase (Mycobacterium tuberculosis (strain ATCC 25618 / H37Rv)), …; in the data active = inhibition above about 10%, passing the limit was not always enough
# RecA intein inh: Mtb RecA intein splicing inhibitors, primary screen, biochemical, fluorescence, HTS | Protein RecA (Mycobacterium tuberculosis (strain ATCC 25618 / H37Rv)), P9WHJ3 | cell-free RecA intein splicing | inhibition, % (test concentration not listed) | 0.75% of 290,000 active; in the data active = inhibition above about 30%;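 note: 0% = vehicle wells and 100% = reference inhibitor control wells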
# Mtb FBA inh: Mtb FBA enzyme inhibitors, primary screen, biochemical, fluorescence, strain H37Rv; Fructose-bisphosphate aldolase (Mycobacterium tuberculosis (strain ATCC 25618 / H37Rv)), …; purified M. tuberculosis FBA, fluorescence read-out; inhibition, % at 1 µM; 2.3% of 360,000 active; AID 588726, 2011; in the data active = inhibition above about 27%;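 note: 0% = vehicle and 100% = reference inhibitor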
# Target sequence (P9WQA3 whole entry, looked up): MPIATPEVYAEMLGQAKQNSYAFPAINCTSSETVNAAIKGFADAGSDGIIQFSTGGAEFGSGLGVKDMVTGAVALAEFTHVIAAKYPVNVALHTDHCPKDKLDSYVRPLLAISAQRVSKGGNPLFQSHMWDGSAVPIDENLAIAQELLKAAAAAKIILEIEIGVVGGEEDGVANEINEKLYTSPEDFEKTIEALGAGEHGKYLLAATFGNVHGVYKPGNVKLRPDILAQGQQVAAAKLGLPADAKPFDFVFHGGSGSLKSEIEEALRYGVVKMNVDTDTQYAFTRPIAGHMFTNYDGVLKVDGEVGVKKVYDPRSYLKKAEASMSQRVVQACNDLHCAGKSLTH
# GDH-TPI counter: GDH-TPI coupling enzyme inhibitors, primary screen, artefact control for M. tuberculosis FBA inhibitor project, biochemical, absorbance, full deck; GDH-TPI coupled enzyme counterscreen, NADH absorbance; AID 588335, 2011; 1.2% of 360,000 active; inhibition, % at 4.8 µM; in the data active = inhibition above about 30%;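 note: 0% = DMSO wells and 100% = wells lacking the enzyme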
# Rv3671c protease: Rv3671c serine protease inhibitors, primary screen, biochemical, fluorescence polarization, M. tuberculosis H37Rv; inhibition, % at 5.96 µM; 0.048% of 320,000 active; AID 2606, 2010; in the data active = inhibition above about 38%;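 note: extracellular domain of Rv3671c used as enzyme; 0% = enzyme with DMSO and 100% = no enzyme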
# * hit, by the source's call; . = no result given; + = active, no number. Only some compounds are listed: those with a hit (about 4% of all), similar ones and a draw of the others.
SMILES,Mtb betalactam,Mtb UGM inh,RecA intein inh,Mtb FBA inh,GDH-TPI counter,Rv3671c protease
COc1ccccc1C(=O)NNC1=NS(=O)(=O)c2ccccc21,-1,1,-2,-2,12,8
O=C1c2cccc3c(N4CCCCC4)ccc(c23)C(=O)N1c1ccccn1,.,10*,-16,0,3,-3
Cc1ccc(S(=O)(=O)Nc2ccccn2)cc1[N+](=O)[O-],0,-2,-1,2,-1,0
O=C1C=C(c2ccccc2Oc2ccccc2)C[C@@H](c2ccc3c(c2)OCO3)C1,-5,-2,.,-4,2,-12
O=C(Nc1ccc2c(c1)OCCO2)c1ccc(Br)c(S(=O)(=O)N2CCOCC2)c1,.,.,.,-5,36*,.
CC(C)C(NC(=O)CN1C(=O)c2cccc3cccc1c23)C(C)C,-7,-1,-17,2,36*,5
CC(Nc1c[nH]c(=O)[nH]c1=O)c1ccccc1 (centres undefined),10,0,61*,1,1,.
O=C(CCS(=O)(=O)c1ccc(Br)cc1)NCCC1=CCCCC1,14,0,0,1,3,-4
CSc1ccccc1NC(=O)Nc1cccc(Cl)c1,5,.,2,-3,1,-15
CC(=O)Nc1ccc(C(=O)CSc2nccc(=O)[nH]2)cc1,-5,2,-4,-3,10,2
CC(=O)c1cccc(Nc2cc(C)nc3c(C)cccc23)c1,-6,-3,2,1,5,4
COc1cc(C(=O)N/N=C/c2cc([N+](=O)[O-])cs2)cc(OC)c1OC,100,0,-8,-4,36*,12
Cc1cc(NC(=O)CSc2nnc(C(C)N(C)C)n2Cc2ccccc2)no1 (centres undefined),-4,-3,.,2,2,2
CN(C)CCOc1ccc2c(c1)C(=O)C(=Cc1ncc([N+](=O)[O-])n1C)C2,.,.,.,3,32*,.
COc1cc(-c2c(NC(=O)c3ccco3)oc3c(C)cccc3c2=O)cc(OC)c1OC,5,1,-4,1,17,-3
CC1(C)CC(=O)C2=C(C1)Nc1[nH]n(-c3ccccc3)c(=O)c1C2c1ccc2c(c1)OCO2 (centres undefined),.,.,69*,-1,24,.
CC(=O)c1c(C)[nH]c(C(=O)COC(=O)CN2C(=O)C3CCCCC3C2=O)c1C (centres undefined),1,-4,.,-1,5,1
O=C(NN=Cc1ccccc1O)C(O)c1ccccc1 (centres undefined),.,.,.,4,9,.
O=C(CN1C(=O)S/C(=C\c2ccccc2)C1=O)NNC(=O)c1ccccc1O,5,2,-3,1,31*,-5
Cc1ccc(C)c(S(=O)(=O)N2CCN(C(=O)c3ccc(C)s3)CC2)c1,-7,-5,4,-2,-1,0
COc1ccc(/C=C/C(=O)C2(O)CCCCC2)cc1,-7,-2,1,0,39*,1
O=c1cc(CN2CCN(Cc3ccccc3)CC2)c2ccc(O)cc2o1,4,0,-165,153*,8,-3
CCOc1cc(/C=N/Nc2ncnc(Cl)c2N)ccc1O,-5,0,-6,-3,33*,9
CNc1ncc(C(=O)c2ccc(Cl)c(Cl)c2)s1,13,0,1,-1,34*,-3
Cc1cccn2c(=O)c(C=Nc3ccccc3)c(NCc3ccco3)nc12,4,1,-6,39*,22,-5
SMILES,Mtb betalactam,Mtb UGM inh,RecA intein inh,Mtb FBA inh,GDH-TPI counter,Rv3671c protease
CN(C)NC1=CC(=[N+]2CCCC2)CC(C)(C)C1,-6,-1,-1,1,7,10
Cc1ccc(NC(=O)c2cnc(SCC(=O)NCC3CCCO3)n(C)c2=O)cc1C (centres undefined),84,0,51*,2,22,-32
CC1(C)CC(=O)C=C(NCCc2c[nH]c3ccccc23)C1,-2,-4,-4,-1,-4,0
COc1cc(OC)cc(-c2nc3ccccc3s2)c1,41,-3,8,9,7,-5
CC(=O)Oc1ccc(C(=O)Nc2cccc(C(=O)Nc3ccccc3C(=O)O)c2)cc1,1,2,7,-1,6,.
COc1cc(C(=O)NCCNc2nc3c(C)cccc3cc2C#N)cc(OC)c1OC,.,.,.,1,-1,.
O=C(c1cccc(-c2cncc3nccn23)c1)N1CCOCC1,.,.,.,+,8,.
O=C(Oc1ccc(Br)cc1C(=S)N1CCCC1)c1ccccc1Cl,0,2,2,1,2,-7
CCOC(=O)c1c(N)n(CCN2CCCCC2)c2nc3ccccc3nc12,2,2,-184,164*,17,-2
O=C(O)c1ccc(N/N=C/c2ccc3c(c2)OCO3)cc1,10,-2,-4,-5,33*,7
CCCCNC(=S)N/N=C/c1cccc(OCC)c1O,96,0,1,1,33*,1
CC1(C)CC(=O)C=C(NNC(=O)c2ccccc2O)C1,-2,4,-9,0,40*,-1
CCOCCCn1c(-c2ccc(Cl)cc2)n[nH]c1=S,-12,-2,-1,4,-2,-3
O=C(C=Cc1ccccc1)c1cccs1,.,.,.,-5,34*,.
Cc1c(CC(=O)N2CCC(C(N)=O)CC2)c(=O)oc2cc3c(cc12)CCC1(CCCCC1)O3,1,-2,2,+,18,0
O=C(Nc1ccc(C(F)(F)F)cc1[N+](=O)[O-])O[C@H]1[C@H](Cc2ccccc2)NS(=O)(=O)[C@H]2C[C@@H]3C=C[C@]12O3,4,4,.,4,10,-13
CC(C)NC(=O)Nc1cccc2c1O[C@H](CN(C)S(=O)(=O)c1ccc(F)cc1)[C@@H](C)CN([C@H](C)CO)C2=O,-1,.,.,1,-5,8
CCCCN(C)Cc1c(O)ccc2c(=O)c(-c3ccccc3OC)coc12,-8,1,-2,163*,41*,1
COc1ccc2nc(NC(=O)CCN3C(=O)c4ccccc4C3=O)sc2c1,3,-2,-2,1,7,-14
COc1cc(/C=N/N=C(/N)c2nonc2N)cc(Br)c1OCc1ccccc1C,78,1,1,1,34*,-12
c1ccc2c(c1)cc1ccc3cccc4ccc2c1c34,.,.,.,34*,9,.

# From PubChem BioAssay
